Unmarked numbers belong to inactive results. Results filed as inconclusive are left out. Entries that show only a call come without a potency. Calls of active or inactive are those of the source. Unless noted, calls follow the shape of the dose curve; as a rule, active = well fitted cell-killing curve with a large enough effect; inconclusive = small, poorly fitted or top-dose-only effect, or effect the other way; inactive = flat fitted curve, though single readings scatter.
Legend:
OV90 = experiment: Primary qHTS to identify gynecologic anti-cancer compounds using libraries of approved drugs and bioactive compounds (AID 1345084); conditions: Gynecologic cancer cell panel viability, ATPlite luminescence, 48 h; series mostly up to 57.5 µM; also: nearly all actives have a fitted effect of over 55% in size; also: potency is read from the fitted curve at half-maximal effect
Outline: (§1)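 In this quantitative HTS, cell killing is estimated from loss of ATP-dependent luciferase light. Cells see five compound concentrations over a 48 h exposure.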

PA-1 = experiment: as above; conditions: Gynecologic cancer cell panel viability, ATPlite luminescence, 48 h; series mostly up to 57.5 µM
Outline: as §1

SKOV3 = experiment: as above; conditions: Gynecologic cancer cell panel viability, ATPlite luminescence, 48 h; series mostly up to 57.5 µM
Outline: as §1

Tov-21-G = experiment: as above; conditions: Gynecologic cancer cell panel viability, ATPlite luminescence, 48 h; series mostly up to 57.5 µM
Outline: as §1

Tov112D = experiment: as above; conditions: Gynecologic cancer cell panel viability, ATPlite luminescence, 48 h; series mostly up to 57.5 µM
Outline: as §1

[1] = target: Nuclear receptor subfamily 1 group I member 2 (Rattus norvegicus) (UniProt Q9R1A7); experiment: qHTS assay for small molecule activators of the rat pregnane X receptor (rPXR) signaling pathway (AID 651751; call rule not given here); conditions: rPXR reporter cells, luciferase (One-Glo), 24 h
[2] = qHTS assay for small molecule activators of the human pregnane X receptor (PXR) signaling pathway (AID 720659; call rule not given here)

Sequence of Nuclear receptor subfamily 1 group I member 2 (Rattus norvegicus) (Q9R1A7 whole entry, looked up): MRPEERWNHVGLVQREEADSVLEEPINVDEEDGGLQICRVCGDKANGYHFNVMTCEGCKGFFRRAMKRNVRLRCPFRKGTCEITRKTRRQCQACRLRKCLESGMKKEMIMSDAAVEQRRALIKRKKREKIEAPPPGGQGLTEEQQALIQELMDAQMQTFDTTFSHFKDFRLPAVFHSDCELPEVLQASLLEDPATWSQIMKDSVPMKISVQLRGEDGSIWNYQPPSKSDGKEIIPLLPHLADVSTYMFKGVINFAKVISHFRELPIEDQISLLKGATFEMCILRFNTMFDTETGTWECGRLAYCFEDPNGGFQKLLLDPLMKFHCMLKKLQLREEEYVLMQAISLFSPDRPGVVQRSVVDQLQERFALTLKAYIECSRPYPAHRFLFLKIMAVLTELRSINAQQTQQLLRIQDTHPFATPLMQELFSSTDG

| Compound | Potency (OV90) | Potency (PA-1) | Potency (SKOV3) | Potency (Tov-21-G) | Potency (Tov112D) | max response [1] [%] | outcome [2] |
| --- | --- | --- | --- | --- | --- | --- | --- |
| CC(=O)O[C@@H]1CC(C)=C2[C@H]1[C@H](C)CC[C@H]2/C=C(\C)C(=O)O | inactive | inactive | inactive | inactive | inactive | -4.19 | inactive |
| CNC(=O)c1ccccc1Nc1cc(Nc2ccc(N3CCOCC3)cc2OC)ncc1C(F)(F)F | inactive | 15.8 µM (active) | inactive |  | inactive |  |  |
| C=C(C)C(=O)OC1C(OC(C)=O)/C(C=O)=C\CC/C(CO)=C/C2OC(=O)C(=C)C21 (stereo unspecified) | inactive | inactive | inactive |  | inactive |  |  |
| C[C@@H]1C(=O)OC[C@H]2C(C(=O)O)=C[C@@H]3CC(C)(C)C[C@]312 | inactive | inactive | inactive |  | inactive |  |  |
| COc1cc2ncnc(Nc3ccc(O)cc3)c2cc1OC | inactive | inactive | inactive |  | inactive |  |  |
| Cc1ccc(S(=O)(=O)Nc2ccccc2N2CCCCC2)s1 | inactive | inactive |  | inactive | inactive |  |  |
| CNC(=O)c1ccccc1Nc1nc(Nc2ccc3c(c2OC)CCC[C@@H](N2CCN(CCO)CC2)C3)ncc1Cl | 7.94 µM (active) | 10 µM (active) |  | 10 µM (active) |  |  |  |
| N#Cc1c(Oc2ccc(F)c(NC(=O)Cc3cccc(C(F)(F)F)c3)c2)ccc2nc(NC(=O)C3CC3)sc12 | 1.58 µM (active) | 8.91 µM (active) |  | 7.94 µM (active) |  |  |  |
| Cc1cc(C)c(CNC(=O)c2cc(-c3ccc(CN4CCOCC4)cc3)cc3c2cnn3C2CCCC2)c(=O)[nH]1 | inactive | inactive |  | inactive | inactive |  |  |
| C=CC1C(OC2OC(CO)C(O)C(O)C2O)OC=C(C(=O)OC)C1CC1CC(=O)CC(CCc2ccc(O)cc2)O1 (stereo unspecified) | inactive | inactive | inactive |  | inactive |  |  |
